# Results filed as inconclusive are left out. Values without a mark were called inactive. The call rests on the fitted dose curve; in most records, active means well fitted activation curve with a large enough effect; inconclusive means small, poorly fitted or top-dose-only effect; inactive means no such curve, though single readings can be large or run the other way.
# Biological target: Cellular tumor antigen p53 (Homo sapiens) (UniProt P04637)
# Assay: Primary qHTS for small molecule compounds that upregulate eGFP-tagged delta133p53alpha (in N-terminal) cells. (AID 2060322);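 further: series mostly up to about 56 µM; 0% = DMSO vehicle and 100% = reference activator; nearly all actives have a fitted effect of over 75% in size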
# Details: NCI-H358 eGFP-delta133p53alpha fluorescence, 24 h; activation: stronger effect = higher value
# In short: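 NCI-H358 cells pre-induced 24 h with 10 ng/ml doxycycline to express N-terminal eGFP-delta133p53alpha, then dosed 24 h at 37C without doxycycline; fixed, Hoechst-stained, GFP intensity by laser scanning cytometry, normalized to DMSO (0%) and 57.5 uM 5-azacytidine (100%).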
# Sequence of Cellular tumor antigen p53 (Homo sapiens) (P04637 whole entry, looked up): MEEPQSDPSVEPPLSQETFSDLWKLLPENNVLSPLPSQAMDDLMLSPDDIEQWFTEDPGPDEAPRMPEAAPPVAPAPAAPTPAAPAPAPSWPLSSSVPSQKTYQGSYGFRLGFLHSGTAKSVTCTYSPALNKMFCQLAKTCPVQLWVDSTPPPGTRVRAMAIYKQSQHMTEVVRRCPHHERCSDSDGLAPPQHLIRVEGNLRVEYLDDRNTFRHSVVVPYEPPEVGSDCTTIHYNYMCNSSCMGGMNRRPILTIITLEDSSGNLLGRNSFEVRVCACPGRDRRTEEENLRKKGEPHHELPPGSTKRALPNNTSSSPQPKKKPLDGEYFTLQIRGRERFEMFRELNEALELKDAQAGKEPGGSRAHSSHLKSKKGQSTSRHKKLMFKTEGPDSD
row,Structure (SMILES),activation [%]
1,CC(=O)Oc1ccc(C)cc1,-17.5
2,CCCCN(CCN(CCCC)C(=O)N1CCOCC1)C(=O)N1CCOCC1,-21.8
3,N#Cc1cc(NC(=O)C(=O)O)c(Cl)c(NC(=O)C(=O)O)c1,0.565
4,Nc1ccc(C(=O)O)cc1,-29.9
5,COc1ccccc1OC(=O)Oc1ccccc1OC,6.69
6,NC(=O)c1ncn([C@@H]2O[C@H](CO)[C@@H](O)[C@@H]2O)c1O,-3.98
7,CCCC(=O)OCOC(=O)C1=C(C)NC(C)=C(C(=O)OC)C1c1cccc(Cl)c1Cl (configuration not stated),-26.6
